According to PubChem BioAssay (NCATS):
Values joined by “and” are separate entries in the source; they are usually repeats but may differ in a detail not shown here. Equal entries are not always repeated. Inconclusive results are not listed. Where a call stands in place of a potency, no number is given. Active and inactive are the calls of the source. Unless noted, the call rests on the fitted dose curve; in most records, active means well fitted curve in the direction sought with a large enough effect; inconclusive means small, poorly fitted or top-dose-only effect, or another doubt; inactive means no such curve, though single readings can be large; an effect the other way counts as inactive or inconclusive.

Key:
[1] = molecular target: Alpha-galactosidase A (Homo sapiens) (UniProt P06280); experiment: Counterscreen for Glucocerebrosidase Inhibitors: qHTS Assay for Human alpha-Galactosidase at pH 4.5 (AID 992)
How it was run: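 Quantitative HTS: compounds tested from 0.7 nM up to 77 uM against 2 nM enzyme with 80 uM 4-MU alpha-D-galactopyranoside. The 20 min room-temperature reaction is stopped with 1M NaOH/1M glycine, pH 10.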

[2] = molecular target: alpha-glucosidase (Oryza sativa, rice) (UniProt Q653V4); experiment: Counterscreen for Glucocerebrosidase Inhibitors: qHTS Assay for Rice alpha-Glucosidase at pH 5.0 (AID 997)
How it was run: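 Rice alpha-glucosidase (4 nM final) with 400 uM 4-methylumbelliferyl-alpha-D-glucopyranoside in citrate buffer pH 5.0, 20 min at room temperature, stopped at pH 10; fluorescence 365/440 nm, compounds 0.7 nM–77 uM, AC50 from Hill fits.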

[3] = qHTS Assay for Lipid Storage Modulators (AID 1519; calls by dose curve); conditions: Drosophila S3 cells, BODIPY lipid droplet/cell ratio, laser cytometry, cells loaded with oleic acid
How it was run: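 Cells seeded at 5,000 per well were treated with compounds over a concentration series and loaded with oleic acid (400 uM, as added). Lipid droplet fluorescence (488 nm excitation, 500-530 nm channel) was read by laser-scanning cytometry and normalized to 20 uM Triacsin C.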

[4] = Counterscreen for APE1 Inhibitors: Fluorescent Dye Displacement Validation Assay (AID 1707)
How it was run: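 Compounds are scored by their ability to displace Thiazole Orange (250 nM) from a 50 nM TAMRA-tagged duplex bearing a tetrahydrofuran abasic site. Buffer is 50 mM Tris-HCl pH7.5, 50mM NaCl, 2 mM MgCl2, 0.01% Tween-20.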

[5] = molecular target: Endonuclease 4 (Escherichia coli (strain K12)) (UniProt P0A6C1); experiment: Counterscreen for APE1 Inhibitors: qHTS Validation Assay for Inhibitors of Endonuclease IV (AID 1708); further: potency means the concentration at half of the fitted maximal effect
How it was run: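 2 nM enzyme was preincubated with compounds for 15 min at room temperature in 50 mM Tris-HCl pH 7.5, 50 mM NaCl, 2 mM MgCl2, 1 mM DTT, 0.01% Tween-20. 50 nM THF-abasic TAMRA/BHQ-2 duplex substrate started the reaction.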

[6] = qHTS for differential inhibitors of proliferation of Plasmodium falciparum line 7G8 (AID 1815);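 further: parasite growth measured after three days of incubation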; further: potency means the concentration at half of the fitted maximal effect
[7] = qHTS for differential inhibitors of proliferation of Plasmodium falciparum line GB4 (AID 1816); conditions: Potency: Plasmodium falciparum GB4 proliferation inhibition;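 further: parasite growth measured after 72 h incubation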; further: potency means the concentration at half of the fitted maximal effect
[8] = qHTS for differential inhibitors of proliferation of Plasmodium falciparum line 3D7 (AID 1876); further: potency means the concentration at half of the fitted maximal effect
[9] = qHTS for differential inhibitors of proliferation of Plasmodium falciparum line D10 (AID 1877);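 further: parasites grown with compound for 72 h before DNA staining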; further: potency means the concentration at half of the fitted maximal effect
[10] = qHTS for differential inhibitors of proliferation of Plasmodium falciparum line Dd2 (AID 1882); conditions: Potency: Plasmodium falciparum Dd2 proliferation inhibition; further: nearly all actives have a fitted effect of over 65% in size; further: potency means the concentration at half of the fitted maximal effect;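 on activity change, negative = inhibition: compound exposure of 72 h on infected erythrocytes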
How it was run: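 SYBR Green I DNA fluorescence read-out, ex 485/em 535 nm. Signals were normalized to 0.29 uM artemisinin and DMSO wells, then corrected using vehicle-only plates flanking each stack. Parasite growth ran 72 h in erythrocytes before lysis.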

[11] = qHTS for differential inhibitors of proliferation of Plasmodium falciparum line W2 (AID 1883); conditions: Potency: Plasmodium falciparum W2 proliferation inhibition;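 further: parasites grown with compound for 72 h before lysis and staining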; further: potency means the concentration at half of the fitted maximal effect
[12] = molecular target: DNA repair nuclease/redox regulator APEX1 (Homo sapiens) (UniProt P27695); experiment: qHTS Validation Assay for Inhibitors of the Human Apurinic/apyrimidinic Endonuclease 1 (APE1) (AID 1705; further: potency means the concentration at half of the fitted maximal effect;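 on activity change, negative = inhibition: TAMRA fluorescence gain over two minutes as APE1 cuts a quenched THF abasic duplex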)
How it was run: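 Fluorogenic double-stranded THF abasic-site substrate (5'-TAMRA/3'-BHQ-2), 50 nM final. Enzyme preincubated with compound 15 min at room temperature, then substrate added. Kinetic fluorescence (ex 525/em 598 nm) read three times at 60 s intervals; activity taken as third-minus-first read difference.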

[13] = Cell Viability - LYMP2-018 (AID 985);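 further: compound exposure lasted 24 hr at 37 °C; nearly all actives have a fitted effect of over 50% in size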
How it was run: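 Acute cytotoxicity is scored as a concentration-dependent drop in intracellular ATP after 24 hr exposure of the lymphoblastoid line in complete culture medium, measured by luciferase luminescence. Potency is expressed as AC50 from Hill modelling.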

[14] = Cell Viability - LYMP2-020 (AID 986);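 further: cells exposed to compound for 24 h at 37 °C; nearly all actives have a fitted effect of over 55% in size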
How it was run: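 Acute cytotoxicity in a human lymphoblastoid line is scored as a concentration-dependent fall in cellular ATP after 24 hr at 37 C in complete medium. The positive control is tetraoctylammonium bromide, and potency is given as Hill-fit AC50.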

[15] = Cell Viability - LYMP2-022 (AID 987);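 further: cells exposed to compound for 24 hr; nearly all actives have a fitted effect of over 55% in size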
How it was run: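 Acute toxicity in a human lymphoblastoid line is scored as decreased intracellular ATP after 24 hr compound treatment at 37 C. ATP is measured by CellTiter-Glo luminescence; curves are fitted with the Hill equation to give AC50.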

[16] = Cell Viability - LYMP2-024 (AID 988);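 further: cells exposed to compound for 24 hr at 37 °C; nearly all actives have a fitted effect of over 60% in size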
How it was run: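 Acute toxicity is measured as concentration-dependent loss of intracellular ATP in a human lymphoblastoid line treated 24 hours at 37 C. Luciferase luminescence quantifies ATP; AC50 values come from standard Hill-equation modelling.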

[17] = Cell Viability - LYMP2-026 (AID 989);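 further: cells exposed to compound for 24 h at 37 °C; nearly all actives have a fitted effect of over 50% in size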
How it was run: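 Concentration-dependent loss of intracellular ATP in human lymphoblastoid cells after 24 hr at 37 C, quantified by luciferase luminescence. AC50 derived from standard Hill equation.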

[18] = Cell Viability - LYMP1-002 - Assay at 24 hr (AID 993)
How it was run: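 qHTS, LYMP1-002 lymphoblastoid, 24 h cpd, 37 C, CellTiter-Glo ATP luminescence; AC50 via Hill eq.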

[19] = Cell Viability - LYMP1-002 - Assay at 40 hr (AID 994); further: nearly all actives have a fitted effect of over 60% in size
How it was run: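 Viability in the human lymphoblastoid line was measured as intracellular ATP via CellTiter-Glo after 40 hr compound exposure. Tetraoctylammonium bromide served as positive control.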

[20] = measured here: cell count channel max response
[21] = measured here: lipid channel max response

DNA repair nuclease/redox regulator APEX1 (Homo sapiens), sequence (P27695 whole entry, looked up): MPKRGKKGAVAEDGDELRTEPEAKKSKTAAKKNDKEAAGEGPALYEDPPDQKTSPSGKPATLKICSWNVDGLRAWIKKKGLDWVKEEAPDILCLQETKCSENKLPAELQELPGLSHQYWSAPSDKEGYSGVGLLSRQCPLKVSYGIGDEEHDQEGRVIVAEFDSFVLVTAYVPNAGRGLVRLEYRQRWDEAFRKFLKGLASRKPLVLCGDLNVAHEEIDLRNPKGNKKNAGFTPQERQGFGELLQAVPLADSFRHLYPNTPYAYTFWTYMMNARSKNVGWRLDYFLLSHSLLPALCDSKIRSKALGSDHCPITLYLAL
Alpha-galactosidase A (Homo sapiens), sequence (P06280 whole entry, looked up): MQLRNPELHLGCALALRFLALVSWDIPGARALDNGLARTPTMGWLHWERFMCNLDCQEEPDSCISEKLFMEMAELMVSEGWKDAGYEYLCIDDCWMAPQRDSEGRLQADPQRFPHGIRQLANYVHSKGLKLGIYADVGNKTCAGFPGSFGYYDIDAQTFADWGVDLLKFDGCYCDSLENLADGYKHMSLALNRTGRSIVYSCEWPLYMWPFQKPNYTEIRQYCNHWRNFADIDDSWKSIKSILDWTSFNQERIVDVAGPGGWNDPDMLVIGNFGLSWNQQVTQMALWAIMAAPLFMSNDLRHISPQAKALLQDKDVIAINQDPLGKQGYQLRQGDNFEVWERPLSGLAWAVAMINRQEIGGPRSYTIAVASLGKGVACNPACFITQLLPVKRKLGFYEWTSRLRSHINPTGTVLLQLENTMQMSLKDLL

CCCN(CC1CC1)c1nc(C)nc(Nc2c(Cl)cc(Cl)cc2Cl)c1Cl
outcome [1]: inactive
outcome [2]: inactive
activity change, negative = inhibition ([3]; at 57.5 µM (top of the series)): -0.101% (inactive)
max response [3, 20]: -15.8%
max response [3, 21]: -15.8%
Potency [4]: inactive
Potency [5]: inactive
Potency [6]: 3.55 µM (active)
Potency [7]: 3.98 µM (active)
Potency [8]: 2.82 µM (active)
Potency [9]: 3.98 µM (active)
Potency [10]: 11.2 µM (active)
Potency [11]: 3.16 µM (active)

CN1CCc2ccccc2Cc2[nH]c3ccccc3c2CC1
outcome [1]: inactive
outcome [2]: inactive
Potency [12]: inactive
Potency [4]: inactive
Potency [5]: inactive
Potency [6]: 7.08 µM (active)
Potency [7]: 10 µM (active)
Potency [8]: 7.08 µM (active)
Potency [9]: 12.6 µM (active)
Potency [10]: 12.6 µM (active)
Potency [11]: 5.62 µM (active)

CC12C(=O)OC(=O)C1(C)C1CCC2O1 (configuration not stated)
Potency [12]: inactive
Potency [4]: inactive
Potency [5]: inactive
Potency [6]: 3.98 µM (active)
Potency [7]: 4.47 µM (active)
Potency [8]: 3.16 µM (active)
Potency [9]: 2.24 µM (active)
Potency [10]: 4.47 µM (active)
Potency [11]: 2.51 µM (active)

CCCCCCCCCCCCCCCC(=O)NCC(COP(=O)([O-])OCC[N+](C)(C)C)OCC (configuration not stated)
activity change, negative = inhibition ([3]; at 57.5 µM (top of the series)): -0.558% (inactive)
max response [3, 20]: -22.8%
max response [3, 21]: -25%
Potency [5]: inactive
Potency [6]: inactive
Potency [8]: inactive
Potency [9]: inactive
Potency [10]: inactive

O=c1[nH]c2ccccc2n1CCCN1CCN(C(c2ccccc2)c2ccccc2)CC1
outcome [2]: inactive
activity change, negative = inhibition ([3]; at 57.5 µM (top of the series)): 0.533% (inactive)
max response [3, 20]: 44.5%
max response [3, 21]: 44%
Potency [4]: inactive
Potency [5]: inactive
Potency [6]: 7.08 µM (active)
Potency [7]: 12.6 µM (active)
Potency [11]: 4.47 µM (active)

CCCCCCCCCCCCCCCCCCNC(=O)OCC(COP(=O)([O-])OCC[n+]1ccsc1)OC (configuration not stated)
activity change, negative = inhibition ([3]; at 57.5 µM (top of the series)): 0.643% (inactive)
max response [3, 20]: -16.2%
max response [3, 21]: -15%
Potency [12]: inactive
Potency [4]: inactive
Potency [5]: inactive
Potency [7]: 11.2 µM (active)
Potency [9]: inactive
Potency [10]: inactive

O=C(O)CCCC[C@@H]1CCSS1
activity change, negative = inhibition ([3]; at 57.5 µM (top of the series)): -3.03% (inactive)
max response [3, 20]: -26.8%
max response [3, 21]: -29%
Potency [4]: inactive
Potency [6]: inactive
Potency [7]: inactive
Potency [8]: inactive
Potency [9]: inactive
Potency [10]: inactive
Potency [11]: inactive

O=C(/C=C/c1ccc(O)c(O)c1)OCCc1ccccc1
activity change, negative = inhibition ([3]; at 57.5 µM (top of the series)): -2.35% (inactive) and -20.7% (inactive)
max response [3, 20]: -15.3% and -76.7%
max response [3, 21]: -17.2% and -81.3%
Potency [12]: inactive
Potency [5]: inactive
Potency [6]: 6.31 µM (active)
Potency [7]: 5.01 µM (active)
Potency [8]: 10 µM (active)
Potency [9]: 12.6 µM (active)
Potency [11]: 5.01 µM (active)

Nc1ccc(O)c(C(=O)O)c1
Potency [13]: inactive
Potency [14]: inactive
Potency [15]: inactive
Potency [16]: inactive
Potency [17]: inactive
Potency [18]: inactive
Potency [19]: inactive
activity change, negative = inhibition ([3]; at 25.7 µM (top of the series)): 1.25% (inactive)
max response [3, 20]: -4.23%
max response [3, 21]: -4.44%

CCCCCCCCCCCCCCCC(=O)OC(CC(=O)O)C[N+](C)(C)C (configuration not stated)
activity change, negative = inhibition ([3]; at 57.5 µM (top of the series)): -1.01% (inactive)
max response [3, 20]: 29%
max response [3, 21]: 25.7%
Potency [12]: inactive
Potency [4]: inactive
Potency [6]: inactive
Potency [7]: inactive
Potency [9]: inactive
Potency [10]: inactive

N[C@@H](CC(=O)O)C(=O)O
outcome [1]: inactive
outcome [2]: inactive
activity change, negative = inhibition ([3]; at 57.5 µM (top of the series)): 4.62% (inactive) and -0.577% (inactive)
max response [3, 20]: -7.93% and 52.8%
max response [3, 21]: -3.65% and 51.4%
Potency [12]: inactive
Potency [4]: inactive
Potency [5]: inactive
Potency [6]: inactive
Potency [7]: inactive
Potency [8]: inactive
Potency [9]: inactive
Potency [10]: inactive
Potency [11]: inactive

S=C(S)OC1CC2CC1C1CCCC21 (configuration not stated)
activity change, negative = inhibition ([3]; at 57.5 µM (top of the series)): -2.21% (inactive)
max response [3, 20]: -18.8%
max response [3, 21]: -14.9%
Potency [4]: inactive
Potency [6]: inactive
Potency [7]: inactive
Potency [8]: inactive
Potency [9]: inactive
Potency [10]: inactive
Potency [11]: inactive

O=C(Nc1cccc(C(=O)Nc2ccc(S(=O)(=O)O)c3cc(S(=O)(=O)O)cc(S(=O)(=O)O)c23)c1)Nc1cccc(C(=O)Nc2ccc(S(=O)(=O)O)c3cc(S(=O)(=O)O)cc(S(=O)(=O)O)c23)c1
outcome [1]: inactive
outcome [2]: inactive
activity change, negative = inhibition ([3]; at 57.5 µM (top of the series)): 2.61% (inactive)
max response [3, 20]: -8.67%
max response [3, 21]: -6.27%
Potency [12]: 10 µM (active)
Potency [4]: inactive
Potency [5]: 8.91 µM (active)
Potency [6]: inactive
Potency [7]: inactive
Potency [8]: inactive
Potency [9]: inactive
Potency [10]: inactive
Potency [11]: inactive

CCCCCCCC/C=C\CCCCCCCC(=O)NCCO
outcome [2]: inactive
activity change, negative = inhibition ([3]; at 57.5 µM (top of the series)): 1.41% (inactive)
max response [3, 20]: 18.9%
max response [3, 21]: 20.6%
Potency [6]: 3.55 µM (active)
Potency [7]: 2.51 µM (active)
Potency [8]: 3.98 µM (active)
Potency [9]: 7.94 µM (active)
Potency [10]: 8.91 µM (active)
Potency [11]: 2.51 µM (active)

O=Nc1ccc2oc(=O)ccc2c1
outcome [2]: inactive
Potency [12]: inactive
Potency [4]: inactive
Potency [5]: inactive
Potency [6]: 12.6 µM (active)
Potency [8]: 11.2 µM (active)

NC[C@@H]1O[C@H](C23CC4CC(CC(C4)C2)C3)Cc2c1ccc(O)c2O
outcome [2]: inactive
Potency [12]: inactive
Potency [4]: inactive
Potency [5]: inactive
Potency [6]: 2 µM (active)
Potency [7]: 2 µM (active)
Potency [8]: 2.24 µM (active)
Potency [9]: 3.16 µM (active)
Potency [10]: 8.91 µM (active)
Potency [11]: 2.24 µM (active)
